F-actin modifier: cytoskeleton assembly modification; HUVEC TNFa F-actin phalloidin imaging, high content; inhibition, % at 2 µM; 91,000 tested, 0.18% active;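 active = inhibition above the batch mean plus 3 SD and confirmed as a hit by visual image inspection, cut at about 30% in these data, passing the limit was not always enough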
CYP2C9 activ: CYP2C9 (human) activation; P11712; recombinant CYP2C9, luciferin-H conversion, luminescence; stronger effect = higher value; factor 1 = untreated enzyme, 0 = blocked; activation factor at 5 µM; 96,000 tested, 1.4% active; AID 1024;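 active = activation factor of 2 or more for CYP2C9 at a 5 µM dose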
Target sequence (P11712 whole entry, looked up): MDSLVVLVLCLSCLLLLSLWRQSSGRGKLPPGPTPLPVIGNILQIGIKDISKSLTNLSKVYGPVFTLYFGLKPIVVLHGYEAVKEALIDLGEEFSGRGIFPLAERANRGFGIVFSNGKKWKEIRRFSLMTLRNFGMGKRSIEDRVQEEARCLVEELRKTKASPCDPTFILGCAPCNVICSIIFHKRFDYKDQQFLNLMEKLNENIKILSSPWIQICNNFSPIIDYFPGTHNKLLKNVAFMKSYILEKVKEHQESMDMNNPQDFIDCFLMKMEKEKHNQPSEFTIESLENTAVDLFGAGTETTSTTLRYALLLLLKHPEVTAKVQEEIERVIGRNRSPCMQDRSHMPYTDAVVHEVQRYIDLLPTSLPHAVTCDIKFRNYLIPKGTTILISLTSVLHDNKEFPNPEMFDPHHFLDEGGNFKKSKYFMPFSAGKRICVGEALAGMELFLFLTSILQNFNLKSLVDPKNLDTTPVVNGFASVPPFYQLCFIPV
E-sel TNF inh: TNF alpha driven E-selectin expression inhibition. HUVEC TNFa-induced E-selectin immunofluorescence, high content. inhibition, % at 2 µM. 120,000 tested, 0.71% active. AID 1246;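 active = inhibition above the batch mean plus 3 SD, and confirmed as a hit on visual image review, cut at about 43% in these data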
CYP2C19 activ: cytochrome P450 2C19 (human) activation; P33261; recombinant CYP2C19, luciferin-H EGE luminescence; stronger effect = higher value; 0 = fully inhibited enzyme, 1 = untreated enzyme; activation factor at 5 µM; 96,000 tested, under 10 active;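 active = activation factor of at least 2 at 5 µM in the primary screen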
CYP2C19 inh: blocks human cytochrome P450 2C19; P33261; CYP2C19 Supersomes, luciferin-H EGE luminescence, 30 min; inhibition, % at 5 µM; 96,000 tested, 21% active;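 active = CYP2C19 inhibition above a set limit at 5 µM in the primary screen, cut at about 50% in these data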
CYP2C9 inhib: human CYP2C9 inhibition. P11712. CYP2C9 Supersomes, luciferin-H conversion, luminescence. inhibition, % at 5 µM. 96,000 tested, 20% active;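 active = blocking of liver enzyme CYP2C9 beyond about 50% at 5 µM, limit read from the data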
Numbers stand for hits; – = inactive; · = not tested or not shown. An excerpt weighted towards active compounds, which were near 22% of everything screened.

SMILES	F-actin modifier	CYP2C9 activ	E-sel TNF inh	CYP2C19 activ	CYP2C19 inh	CYP2C9 inhib
COc1ccc(C=O)cc1OS(=O)(=O)c1ccccc1[N+](=O)[O-]	·	·	–	·	·	·
COc1ccc(C(c2nnnn2Cc2ccc(F)cc2)N2CCN(c3ccccc3)CC2)cc1 (configuration not stated)	–	–	–	–	–	–
Nc1ccc2c(c1)Oc1ccccc1C=C2	·	·	–	·	·	·
COc1cccc(/C=C2\N=C(SC)SC2=O)c1OC	·	–	–	–	–	–
Cc1ccc(NS(=O)(=O)c2cc(C(=O)NCCSc3ccc(C)cc3)ccc2C)cc1	–	–	–	–	67	78
CCN1CCN(C(c2cccc(OC)c2)c2sc3nc(C)nn3c2O)CC1 (configuration not stated)	·	·	–	·	·	·
COc1cccc(-c2onc3ccc(C4(C)OCCO4)cc23)c1	·	·	–	·	·	·
O=C(Nc1ccccc1)NC1(C(=O)NCc2cccs2)CCCCC1	–	–	–	–	–	63
CCc1nc(SCc2ccc(F)cc2)[nH]c(=O)c1C#N	–	·	–	·	·	·
CC(=O)c1cccc(NC(=O)CN(c2ccc(C)cc2)S(=O)(=O)c2cccc3nonc23)c1	–	–	·	–	–	71.6
C=CCn1c(SCc2cccc(C#N)c2)nnc1-c1ccccc1O	–	–	·	–	100	–
Cc1ccc2c(COC(=O)c3n[nH]c4ccccc34)cc(=O)oc2c1	·	–	–	–	–	56.7
c1ccc(OCCCCn2cnc3ccccc32)cc1	–	–	–	–	59.9	–
CCOC(=O)CC1=C(C(=O)OCC)C(c2ccc(OC)c(OC)c2)C(C#N)=C(N)O1 (configuration not stated)	–	–	–	–	74.5	87.1
COC(=O)C1=C(C)NC(=O)CC1c1ccc(F)c(Br)c1 (configuration not stated)	–	–	–	–	51	–
CCn1c(CSc2nc3ccccc3s2)nnc1SCC(=O)c1ccc(O)cc1O	–	–	–	–	–	–
Cc1cc(C)nc(N2CCN(c3ncnc4c3cnn4Cc3ccc(Cl)cc3Cl)CC2)n1	·	–	·	–	–	–
CCOC(=O)COc1ccc(S(=O)(=O)Nc2cccc(SC)c2)cc1	–	–	–	–	88	78
O=C(CSc1n[nH]c(-c2ccccc2)n1)c1ccc(O)c(O)c1	·	–	–	–	64.0	55.7
COCC(C)n1c(C)cc(C(=O)CSc2nnc(Nc3ccccc3F)s2)c1C (configuration not stated)	–	–	–	–	70	–
CC(C)C(NS(=O)(=O)c1cccc2nsnc12)C(=O)N1CCn2c1nc1ccccc12 (configuration not stated)	–	–	–	–	–	–
O=C(c1ccc(S(=O)(=O)N2CCCCC2)cc1)N1CCN(Cc2ccc3c(c2)OCO3)CC1	–	–	·	–	–	–
O=C(NCc1cccs1)Nc1ccc2c(c1)OCO2	–	–	–	–	52	–
CC(=O)OC1C(OC(C)=O)N(C(C)=O)C(=O)N1C(C)=O (configuration not stated)	–	–	–	–	–	–
Cc1cccc(/C=N/NC(=O)C(C)Nc2cccc3ccccc23)n1 (configuration not stated)	–	–	–	–	71	–
SMILES	F-actin modifier	CYP2C9 activ	E-sel TNF inh	CYP2C19 activ	CYP2C19 inh	CYP2C9 inhib
O=C(CNS(=O)(=O)c1ccc(Br)s1)NC1CCCc2ccccc21 (configuration not stated)	·	·	–	·	·	·
COc1cccc(C2CC(C(F)(F)F)n3ncc(C(=O)NCc4ccco4)c3N2)c1 (configuration not stated)	–	–	–	–	67	83
Cc1ccc(C)c(C2C(C#N)=C(N)Oc3cc(C)oc(=O)c32)c1 (configuration not stated)	·	·	–	·	·	·
CCn1c(-c2ccco2)n[nH]c1=S	–	–	–	–	–	–
COc1ccc(/C=C2\CCc3ccccc3C2=O)cc1Cn1cccn1	–	–	–	–	78	–
C=CCn1cc(C(=O)NCCCOC)c(=O)c2cc(S(=O)(=O)N(CC)CC)ccc21	–	–	–	–	–	59
CN1/C(=N\O)c2cccc3cccc1c23	–	–	–	–	70	–
COc1ccc(CCN(C)c2ccc(S(=O)(=O)N3CCCC3)cn2)cc1OC	·	·	76	·	·	·
Cc1cc(N)ccc1-n1c(C)ccc1C	·	–	–	–	52.6	–
O=C(COC(=O)c1cccs1)c1ccc2ccccc2c1	–	·	–	·	·	·
COc1ccccc1NS(=O)(=O)c1cccc2cccnc12	·	–	–	–	70	–
Cc1ccc(/C=N/NC(=O)CNC(=O)c2ccc(S(=O)(=O)N3CCCC3)cc2)o1	·	·	–	·	·	·
CCOC(=O)c1c(C)[nH]c(C)c1C(=O)COC(=O)c1ccc(S(=O)(=O)N(CC)CC)cc1	–	–	–	–	84	97
Cc1cccc(N2CCN(C(c3cccs3)c3nnnn3C(C)(C)C)CC2)c1C (configuration not stated)	–	–	·	–	–	54
O=C(CN1CCN(c2ccccn2)CC1)NC1CCCC1	–	–	–	–	–	–
Cn1c(C(C#N)C(=O)Cc2cccc3ccccc23)nc2ccccc21 (configuration not stated)	·	–	–	–	–	–
Cc1ccc(N2CCN(S(=O)(=O)N(C)C)CC2)c(C)c1	·	–	–	–	86.0	63.5
CSc1ccc(S(=O)(=O)Nc2ccc(S(=O)(=O)Nc3ccc(C)cc3)cc2)cc1	–	–	–	–	95	100
CC(=O)c1cccc(NC(=O)C2CCN(S(C)(=O)=O)CC2)c1	–	–	–	–	–	–
Cn1nc(C(=O)Nc2c(-c3ccccc3)nc3sccn23)c2ccccc2c1=O	–	–	–	–	–	–
CCC(=O)c1cc(F)c(N2CCN(S(=O)(=O)c3ccc(C)cc3)CC2)cc1C	–	–	–	–	–	59.2
CCOC(=O)C1=C(C)NC(C)=C(C(=O)OCC)C1c1ccc(O)cc1	–	–	·	–	98	98
COc1ccc(CCn2nnnc2C(CC(C)C)N2CCN(c3ncccn3)CC2)cc1OC (configuration not stated)	–	–	·	–	–	76
CCn1c(SCC(=O)NC(=O)Nc2ccc3c(c2)OCCO3)nnc1-c1cccs1	·	–	·	–	–	56.3
O=C(NCCc1ccccc1)c1cnn2c(C(F)F)cc(C3CC3)nc12	–	–	–	–	87	–
O=C(NCc1cccs1)c1nc2c(nnn2Cc2ccccc2Cl)c(=O)[nH]1	–	·	·	·	·	·
O=C(Nc1ccc(Cl)cc1)Nc1ccc(N2CCOCC2)cc1	–	–	–	–	–	–
CCN(CC)C(=O)c1ccc(C(=O)c2c(C)cc(C)cc2C)cc1	–	–	–	–	–	–
Cc1ccc(NC(=O)CCSc2nnc3ccccn23)cc1	–	–	–	–	55	–
N#C/C(=C/c1ccccc1[N+](=O)[O-])c1nnc2n1CCCCC2	·	·	–	·	·	·
